Growth data for 13 compounds are collected here from PubChem BioAssay (NCI).

About 83,000 compounds went through this panel and 20% of them were active in at least one assay; those are over-represented in the sample as a whole.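 Percent growth is the endpoint: 0 to 100 indicates growth inhibition (40 means 60% inhibition), 0 means no net growth, and negative values indicate cell death.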 A number with no mark means an inactive call. Calls of active or inactive are those of the source. Rule for the calls: active = growth percent below 10; inactive = the rest.

Among the test systems are DU-145 prostate; K-562 leukemia; MALME-3M melanoma; MDA-MB-231 breast; RXF 393 renal; SF-268 CNS; SF-295 CNS; SF-539 CNS; UACC-257 melanoma; M14 melanoma.
Common to all, as to assay: NCI-60 one-dose screen, 48 h (100 = growth as untreated, 0 = no growth, -100 = all killed)
What all share (conditions): 10 µM unless noted

Turning to `CCOC(=O)c1ccc2c(c1)ncn2-c1ccc(NC(=O)Nc2cccc(C)c2)cc1`, the growth with DU-145 prostate was 71.9%; in the assay with K-562 leukemia it was 18%; with MALME-3M melanoma, 96.2%; in the assay on MDA-MB-231 breast, 52.5%; in the assay on RXF 393 renal, 84.5%; with SF-268 CNS, 95.4%. For the same compound, the growth in the assay with SF-295 CNS is 57.6%; in the assay with SF-539 CNS, 49.2%; in the assay with UACC-257 melanoma it was 94%; in the assay with M14 melanoma, 64.5%.

Turning to `O=S(=O)(NCCNc1nccc(-c2c(-c3cccc(F)c3)nc3sccn23)n1)c1ccc(Br)cc1`, the growth in the assay on DU-145 prostate was 52.5%; with K-562 leukemia, 38.7%; in the assay on MALME-3M melanoma, 71.1%; with MDA-MB-231 breast, 69.7%; with RXF 393 renal, 72.7%; in the assay on SF-268 CNS, 53%. Also, the growth is 58.7% in the assay with SF-295 CNS, 76.4% in the assay on SF-539 CNS, 82% in the assay on UACC-257 melanoma and 52.3% with M14 melanoma.

Regarding `COc1ccc(C(=O)C2C(C#N)C(C#N)C3C=Cc4ccccc4N32)cc1` (stereo not given), the growth in the assay with DU-145 prostate was 24.2%; in the assay with K-562 leukemia, 11.5%; in the assay with MALME-3M melanoma it was 38.6%; in the assay on MDA-MB-231 breast, 29%; in the assay with RXF 393 renal it was -21.8% (active); in the assay with SF-268 CNS it was 55.7%. In addition, the growth is 22.5% with SF-295 CNS, -20.9% (active) in the assay with SF-539 CNS, 82.9% with UACC-257 melanoma and -6.64% (active) with M14 melanoma.

As for `N#C/C(=C\c1ccc(Cl)cc1)n1nnc2cc(F)c(F)cc21`, the growth in the assay with DU-145 prostate was 14%; with K-562 leukemia it was 11.5%; in the assay on MALME-3M melanoma, 14.8%; with MDA-MB-231 breast, 11.9%; in the assay with RXF 393 renal it was -18.6% (active); in the assay with SF-268 CNS it was 35.7%. In addition, the growth with SF-295 CNS is 86%; in the assay on SF-539 CNS it was 3.56% (active); in the assay on UACC-257 melanoma it was 27.7%; with M14 melanoma, 11.1%.

Take `CCc1c(Cl)nc(N)nc1Nc1ccc(C)c(C)c1`: the growth in the assay with DU-145 prostate was 99.5%; in the assay with K-562 leukemia it was 96.5%; in the assay with MALME-3M melanoma, 100%; in the assay on MDA-MB-231 breast, 97.3%; in the assay with RXF 393 renal, 93.9%; with SF-268 CNS, 97.9%. Moreover, the growth was 93.2% in the assay with SF-295 CNS, 100% with SF-539 CNS, 105% with UACC-257 melanoma and 104% with M14 melanoma.

As to `COc1cc2c(=O)n(CCN(C)C)c3c4cc5c(cc4ccc3c2cc1OC)OCO5`, the growth was 3.59% (active) with DU-145 prostate; 12.1% in the assay on K-562 leukemia; -63.6% (active) with MALME-3M melanoma; -21.6% (active) in the assay with MDA-MB-231 breast; -84.6% (active) with RXF 393 renal; 0.0226% (active) with SF-268 CNS. Besides, the growth in the assay with SF-295 CNS is 3.79% (active); with SF-539 CNS it was -39.9% (active); in the assay with UACC-257 melanoma, -33.4% (active); with M14 melanoma it was -56.7% (active).

Regarding `O=Cc1cc2ccccc2nc1Oc1ccc(C(F)(F)F)cc1`, the growth is 98.4% in the assay on DU-145 prostate; 59% in the assay with K-562 leukemia; 96% with MALME-3M melanoma; 75.7% with MDA-MB-231 breast; 91.9% with RXF 393 renal; 83.4% with SF-268 CNS. In addition, the growth in the assay on SF-295 CNS was 82.9%; in the assay on SF-539 CNS, 97.8%; in the assay on UACC-257 melanoma, 107%; in the assay with M14 melanoma, 99.8%.

With `Cc1ccc(/C=C(/C#N)n2nnc3cccc(F)c32)cc1`, the growth was -24.9% (active) in the assay on DU-145 prostate; 6.48% (active) with K-562 leukemia; 36.3% in the assay with MALME-3M melanoma; -38.5% (active) with MDA-MB-231 breast; -51.4% (active) in the assay on RXF 393 renal; 21.2% in the assay with SF-268 CNS. Moreover, the growth is 16.2% in the assay on SF-295 CNS, -48.1% (active) in the assay on SF-539 CNS, 52.8% with UACC-257 melanoma and -13.6% (active) in the assay on M14 melanoma.

In the case of `COc1ccc(C(=O)c2cc(C)c(OC)c(C)c2)c(OC)c1NC(C)=O`, the growth is 4.21% (active) with DU-145 prostate; 15.5% in the assay with K-562 leukemia; 58.5% in the assay on MALME-3M melanoma; 20.9% in the assay with MDA-MB-231 breast; 10.8% with RXF 393 renal; 37.9% in the assay on SF-268 CNS. Further, the growth in the assay on SF-295 CNS is 13%; in the assay on SF-539 CNS, -13.7% (active); in the assay on UACC-257 melanoma, 66.1%; in the assay on M14 melanoma, -8.33% (active).

As for `CC1=C(C(=O)/C=C/c2c[nH]c3ccccc23)C(c2ccccc2)NC(=S)N1` (stereo not given), the growth in the assay with DU-145 prostate is 113%; in the assay on K-562 leukemia it was 90.1%; with MALME-3M melanoma it was 97.7%; with MDA-MB-231 breast it was 85.3%; in the assay with RXF 393 renal, 105%; in the assay with SF-268 CNS, 92.7%. Moreover, the growth with SF-295 CNS is 97.6%; with SF-539 CNS, 98.2%; in the assay on UACC-257 melanoma, 102%; with M14 melanoma, 94.4%.

As for `Cn1cc(CC2CC(=O)N(c3ccccc3)C2=O)sc1=NC(=O)c1ccccc1` (stereo not given), the growth is 103% in the assay with DU-145 prostate; 104% in the assay with K-562 leukemia; 89.9% with MALME-3M melanoma; 111% in the assay on MDA-MB-231 breast; 92.2% with RXF 393 renal; 96.2% with SF-268 CNS. Besides, the growth in the assay with SF-295 CNS was 102%; in the assay on SF-539 CNS, 99.8%; with UACC-257 melanoma it was 98%; in the assay on M14 melanoma, 90.9%.

Consider `O=S(=O)(NCCNc1nccc(-c2c(-c3cccc(O)c3)nc3occn23)n1)c1ccc(Cl)cc1`, for which the growth in the assay on DU-145 prostate was 111%; in the assay on K-562 leukemia, 87.8%; with MALME-3M melanoma, -4.98% (active); with MDA-MB-231 breast, 86.2%; with RXF 393 renal it was 107%; in the assay on SF-268 CNS, 103%. For the same compound, the growth in the assay on SF-295 CNS is 114%; in the assay on SF-539 CNS it was 121%; with UACC-257 melanoma, 46.9%; in the assay with M14 melanoma, 35.1%.

Consider `COc1cc(C2C3CC4CCCC[C@H]4N3[C@@]3(C(=O)Nc4cc(Cl)ccc43)C2C(=O)c2nc3ccccc3[nH]2)cc(OC)c1OC` (stereo not given in full), for which the growth in the assay with DU-145 prostate was 80.5%; with K-562 leukemia, 40.5%; with MALME-3M melanoma it was 56.6%; in the assay on MDA-MB-231 breast, 76.8%; in the assay with RXF 393 renal, 51.1%; in the assay with SF-268 CNS, 67.3%. The growth is 45.5% in the assay on SF-295 CNS, 70.1% with SF-539 CNS, 61.6% in the assay with UACC-257 melanoma and 52% in the assay with M14 melanoma.
